An excerpt weighted towards active compounds, which were near 3% of everything screened.
PAFAH2 inh – PAFAH2 enzyme inhibitors, primary screen, biochemical, fluorescence polarization, human; recombinant PAFAH2, FP-rhodamine activity probe; inhibition, % at 3.39 µM; Platelet-activating factor acetylhydrolase 2, cytoplasmic (Homo sapiens), Q99487; actives 0.99% (n = 340,000);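 active = inhibition above the mean over all tested compounds plus 3 SD, cut at about 30% in these data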;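 note: inhibitors block probe labeling of enzyme so polarization drops; 0% = enzyme with DMSO and 100% = wells lacking PAFAH2 protein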
pPAFAH inh – pPAFAH enzyme inhibitors, primary screen, biochemical, fluorescence polarization, human; Platelet-activating factor acetylhydrolase (Homo sapiens), Q13093; recombinant pPAFAH, FP-rhodamine probe fluorescence polarization; inhibition, % at 3.39 µM; actives 1.5% (n = 330,000);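 active = inhibition above the mean inhibition across the screen plus 3 SD, cut at about 25% in these data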;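 note: inhibitors block binding of the rhodamine activity-based probe so polarization drops; 0% = enzyme with DMSO and 100% = wells lacking pPAFAH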
Target sequence (Q13093 whole entry, looked up): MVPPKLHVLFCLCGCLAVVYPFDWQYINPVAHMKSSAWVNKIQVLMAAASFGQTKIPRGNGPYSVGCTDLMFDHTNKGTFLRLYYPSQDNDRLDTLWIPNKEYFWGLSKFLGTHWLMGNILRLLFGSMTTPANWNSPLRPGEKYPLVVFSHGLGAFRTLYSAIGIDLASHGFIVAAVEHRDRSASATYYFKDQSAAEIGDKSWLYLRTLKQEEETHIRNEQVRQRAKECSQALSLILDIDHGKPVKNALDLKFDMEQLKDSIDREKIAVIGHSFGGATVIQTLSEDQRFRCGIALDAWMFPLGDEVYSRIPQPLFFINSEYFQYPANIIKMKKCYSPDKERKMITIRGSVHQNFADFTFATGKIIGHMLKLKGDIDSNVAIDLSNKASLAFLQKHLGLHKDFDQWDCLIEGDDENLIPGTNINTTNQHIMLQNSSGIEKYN
PAFAH1B2 FP inh – PAFAH1B2 enzyme inhibitors, primary screen, biochemical, fluorescence polarization, human; Platelet-activating factor acetylhydrolase IB subunit alpha2 (Homo sapiens), P68402; AID 492953, 2010; recombinant PAFAH1B2, FP-rhodamine activity probe; actives 1.2% (n = 340,000); inhibition, % at 3.39 µM;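 active = inhibition above the mean of all tested compounds plus 3 SD, cut at about 24% in these data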;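 note: 0% = enzyme with DMSO and 100% = wells lacking PAFAH1B2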
DAGLB inhibitor – DAGLB lipase inhibitors, primary screen, biochemical, fluorescence, HTS | inhibition, % at 5.17 µM | actives 0.059% (n = 340,000) | HEK293T DAGLB membrane lysate, EnzChek fluorogenic substrate | Diacylglycerol lipase-beta (Homo sapiens), Q8NCG7; in the data active = inhibition above about 34%;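 note: 0% = enzyme with vehicle and 100% = wells lacking enzyme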
ATG4B inh – ATG4B protease inhibitors, primary screen, biochemical, fluorescence, uHTS; AID 504462, 2011; inhibition, % at 8.33 µM; ATG4B cleavage of LC3-PLA2, NBD-HPC fluorescence, 1 h; actives 0.51% (n = 340,000); Cysteine protease ATG4B (Homo sapiens), Q9Y4P1; in the data active = inhibition above about 40%
PAFAH1B3 inh – PAFAH1B3 enzyme inhibitors, primary screen, biochemical, fluorescence polarization, human; Platelet-activating factor acetylhydrolase IB subunit alpha1 (Homo sapiens), Q15102; recombinant PAFAH1B3, FP-rhodamine probe; inhibition, % at 3.39 µM; actives 0.28% (n = 340,000);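 active = inhibition above the screen-wide average of all tested compounds plus 3 SD, cut at about 25% in these data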;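 note: 0% = enzyme with DMSO only and 100% = wells lacking PAFAH1B3 protein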
Target sequence (Q15102 whole entry, looked up): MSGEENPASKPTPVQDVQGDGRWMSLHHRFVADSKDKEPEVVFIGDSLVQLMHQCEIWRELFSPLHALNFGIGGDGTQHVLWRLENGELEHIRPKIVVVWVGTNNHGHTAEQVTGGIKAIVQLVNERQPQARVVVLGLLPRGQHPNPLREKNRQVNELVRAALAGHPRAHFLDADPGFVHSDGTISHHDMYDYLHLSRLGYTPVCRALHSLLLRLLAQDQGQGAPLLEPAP
Active calls of the source: *; · = no result given.

SMILES | PAFAH2 inh | pPAFAH inh | PAFAH1B2 FP inh | DAGLB inhibitor | ATG4B inh | PAFAH1B3 inh
Cc1ccc(N2CCN(/N=C/c3cccnc3)CC2)cc1 | -5.5 | · | 6.8 | -0.5 | 12.6 | 7.8
O=C(COc1coc(CN2CCc3ccccc3C2)cc1=O)Nc1cccc(F)c1 | 18.8 | 30.1* | 2.4 | -6.6 | 4.5 | 5.1
CC(C)C(=O)Nc1cc2c3c(c1)CCC(=O)N3CCC2 | -11.9 | 3.5 | -0.9 | 0.4 | -4.4 | 2.3
CC(c1ccccc1)n1c(N2CCNCC2)nc2c1c(=O)[nH]c(=O)n2C (stereo not drawn) | -2.6 | · | -2.0 | -0.7 | -0.9 | -5.3
CC1CCN(S(=O)(=O)c2ccc(Cl)s2)CC1 | -6.5 | 1.2 | 25.4* | -5.9 | 4.9 | 8.3
O=C(NC(=S)N1CCCCC1c1cccnc1)c1ccc(Br)cc1 (stereo not drawn) | 7.5 | 3.1 | 5.7 | -3.4 | 6.9 | 3.2
Cc1cc(=O)c2c(o1)C(=O)c1occc1C2=O | 38.1* | · | 26.1* | 5.2 | -7.6 | 47.2*
O=c1cc(SCc2ccc(Cl)cc2Cl)nc[nH]1 | 3.2 | · | 24.8* | 0.4 | 5.8 | 5.6
Cc1cc(C)c(NC(=O)COC(=O)c2nc3nccc(C)n3n2)c(Cl)c1 | -2.7 | 2.5 | 1.7 | 1.9 | -9.5 | -0.9
O=C1C=CC(=O)c2c(O)c(CO)c(CO)c(O)c21 | 68.4* | · | 25.3* | -1.8 | 31.9 | 49.5*
CCOC(=O)c1cccc(C(=O)Nc2nc3ccc(OC)cc3s2)n1 | 3.5 | -3.5 | 1.8 | 1.0 | -3.8 | 14.8
Cc1ccc(C)c(SCC(=O)OCC(=O)c2ccco2)c1 | 15.4 | 28.2* | 0.7 | -5.2 | -11.9 | 5.9
CN(CCC1CCOCC1)C(=O)CC1C(=O)NCCN1Cc1c(F)cccc1Cl (stereo not drawn) | -4.3 | -4.0 | 0.4 | 1.4 | -1.9 | 10.7
NNC(=O)c1cc(O)c(O)c(O)c1 | 2.4 | 30.3* | 7.5 | 1.2 | -9.5 | 10.1
O=C1C(=Cc2ccco2)C(=O)c2ccccc21 | 6.7 | 28.2* | 4.2 | 12.1 | -2.6 | 8.2
Cc1ccc(C)c(S(=O)(=O)N2CCN(C(=O)c3ccc(N4CCCC4)c([N+](=O)[O-])c3)CC2)c1 | -7.9 | 25.4* | 3.0 | 6.8 | -7.0 | 3.4
COc1ccc(S(=O)(=O)Nc2cccc3c2O[C@H](CN(C)Cc2ccncc2)[C@@H](C)CN([C@H](C)CO)C3=O)cc1 | -5.8 | 5.2 | -0.3 | 3.6 | -3.7 | -5.0
O=C1CC[C@@H](O)CCN1CC[C@H](Sc1ccccc1)c1ccccc1 | 17.4 | 8.7 | 10.0 | -1.5 | 0.5 | 1.6
Cc1cc(S(=O)(=O)Nc2noc3ccccc23)ccc1F | -1.3 | -6.0 | 0.8 | -1.8 | -3.2 | 2.8
O=C1NNC(c2ccccc2)=N/C1=C\c1ccco1 | 14.1 | 26.4* | 3.5 | 4.0 | -5.5 | 1.6
S=c1nc(C2COc3ccccc3O2)[nH][nH]1 (stereo not drawn) | 1.3 | 2.8 | 7.3 | 2.1 | 0.5 | 7.8
CCN(C(=O)COc1cc(=O)n(CC)c2ccccc12)c1cccc(Cl)c1 | 15.1 | 26.6* | 6.4 | -1.9 | -7.6 | 1.2
COc1ccc(-c2cc(CCC(=O)N3CCN(c4cc(C)ccc4C)CC3)[nH]n2)cc1 | 2.4 | 3.9 | 6.2 | 2.3 | -11.5 | 10.2
COCC(=O)Nc1ccc(S(=O)(=O)Nc2onc(C)c2C)cc1 | · | · | · | -3.1 | · | ·
CCC(=O)c1ccc(OCC(=O)OCC(=O)NCc2cccs2)cc1 | -4.1 | 5.7 | -0.3 | -3.6 | -3.7 | 11.1
SMILES | PAFAH2 inh | pPAFAH inh | PAFAH1B2 FP inh | DAGLB inhibitor | ATG4B inh | PAFAH1B3 inh
CN1CCN(c2cc(N3CCN(C(=O)c4ccco4)CC3)c3c4c(onc24)-c2ccccc2C3=O)CC1 | 4.8 | 10.8 | 9.1 | 10.4 | 11.2 | 8.8
CCOc1cccc(C=NNc2ccc(S(=O)(=O)Nc3ccccc3C(=O)O)cc2[N+](=O)[O-])c1O | 7.1 | 30.1* | 16.0 | 18.0 | 25.1 | 9.5
CCC(C)c1ccc(C2C3=C(Nc4nc(N)[nH]c(=O)c42)c2ccccc2C3=O)cc1 (stereo not drawn) | -1.7 | 24.8* | -1.7 | 28.8 | -0.5 | -1.1
COc1ccc(-c2noc(CCC(=O)NC3CCCCCC3)n2)cc1OC | · | · | · | -1.5 | · | ·
NC(=O)c1ccc(NC(=O)COC(=O)CCC2CCCCC2)cc1 | -2.0 | 2.8 | 7.8 | -3.2 | 10.1 | -0.5
COc1ccc(NC(=O)CCCN2C(=O)/C(=C\c3ccco3)SC2=S)cc1 | -1.3 | 13.8 | 0.6 | 3.0 | 30.8 | 5.9
C[C@H](CO)N1C[C@H](C)[C@@H](CN(C)C(=O)c2cnccn2)Oc2cc(C#CCC3CCCC3)ccc2S1(=O)=O | · | · | · | -2.7 | · | ·
CCCCOC(=O)Nc1nnc(COc2ccccc2)s1 | -5.3 | 4.5 | 7.1 | -0.5 | 6.5 | -6.2
Cc1ccc(C(=O)ON=C2CCN(c3ccc([N+](=O)[O-])cc3)CC2)cc1 | 76.7* | 8.0 | 2.6 | -0.9 | -10.9 | 5.7
COc1ccccc1C(=O)Oc1ccc2c(c1)O/C(=C\c1ccncc1)C2=O | -1.3 | 3.3 | 3.2 | -11.1 | -1.8 | 6.0
COc1ccc(NC(=O)C2CC(c3ccccc3O)=NO2)cc1OC (stereo not drawn) | -0.3 | 2.4 | 0.9 | -0.6 | 3.9 | 6.9
Cc1cc(NC(=O)CNCC(c2ccccc2)N(C)C)c([N+](=O)[O-])cc1C (stereo not drawn) | 2.6 | -3.7 | 2.6 | -2.5 | -0.4 | -6.4
COc1ccc(O)c(C(c2c(C)[nH][nH]c2=O)c2c(C)[nH][nH]c2=O)c1 | 11.3 | 3.9 | 26.7* | -23.0 | -1.6 | 38.0*
CN(CC(=O)Nc1cccc(F)c1)C(=O)CCc1nc2sc3c(c2c(=O)[nH]1)CCCC3 | -5.1 | 3.5 | 6.8 | 4.9 | 7.4 | 7.7
COc1ccc(C2(C)NC(=O)N(CC(=O)NCc3ccccc3F)C2=O)cc1 (stereo not drawn) | 3.7 | -1.3 | 2.0 | -0.2 | -9.4 | -0.6
Cc1onc(-c2ccccc2)c1NC(=O)OC(C)c1cccnc1 (stereo not drawn) | · | · | · | -1.1 | · | ·
Nc1ccccc1NC1CCCCC1 | -2.2 | · | -0.9 | 4.1 | 5.1 | 0.9
NC(=O)NC(=O)COC(=O)c1cccc(S(=O)(=O)N2CCCCCC2)c1 | -0.6 | -3.7 | 26.8* | -0.4 | -15.0 | 2.1
